The results in this text go back to PubChem BioAssay (Tox21).

Assay [1] in a line: Caspase-3/7 induction in HepG2 cells by small molecules, qHTS assay (AID 1346978). Further: nearly all actives have a fitted effect of over 15% in size. Further: potency means the concentration at half of the fitted maximal effect. The gist of the method: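 Caspase-3/7 induction was measured by Caspase-Glo 3/7 luminescence (30 min, room temperature) after a 17 hr compound exposure of wild-type HepG2 cells seeded at 2,000 per well and pre-incubated 5 hr.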
Assay [2] in a line: Caspase-3/7 induction in CHO-K1 cells by small molecules, qHTS cell viability counter screen (AID 1346979). Further: nearly all actives have a fitted effect of over 35% in size. Further: potency means the concentration at half of the fitted maximal effect. The gist of the method:
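To flag cytotoxic compounds, treated CHO-K1 wild-type cells were given CellTiter-Fluor at 16hr and read fluorescently after 1hr at 37C; the caspase-3/7 luminescence was measured in these same wells.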
In general terms: In qHTS, concentration-response curves come from the screen itself.

Assay [3] in a line: Caspase-3/7 induction in CHO-K1 cells by small molecules, qHTS assay (AID 1346980). Further: nearly all actives have a fitted effect of over 15% in size. The method in brief:
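Luminescent Caspase-Glo 3/7 read (30min, room temperature) quantified apoptosis induction. Cells were wild-type CHO-K1, treated with compound for 17hr at 37 C and 5% CO2.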

Assay [4] can be described thus: Caspase-3/7 induction in HepG2 cells by small molecules, qHTS cell viability counter screen (AID 1346981). Further: series mostly up to about 92 µM; nearly all actives have a fitted effect of over 30% in size. The method in brief: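 Fluorescence read-out of live-cell protease activity (CellTiter-Fluor) after 1 hr with reagent. This was measured in the same wells as the caspase-3/7 luminescence, on HepG2 cells exposed to DMSO-dissolved compounds for 16 hr at 37 C.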

In assay [5] the target is Nuclear receptor subfamily 1 group I member 2 (Rattus norvegicus) (UniProt Q9R1A7). In words: Rat pregnane X receptor (rPXR) activation by small molecules, qHTS assay (AID 1346983). Further: nearly all actives have a fitted effect of over 20% in size. To be noted: rPXR luciferase reporter cells, One-Glo luminescence, 24 h; max activation: active compounds read high. The method in brief: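 Luminescent readout (One-Glo luciferase, 30 min room temperature) followed 24 hr compound treatment at 37 C of rPXR cells plated 2,000 per well and preincubated 5hr; qHTS format with compounds delivered in DMSO.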

Assay [6] in a line: Human pregnane X receptor (PXR) small molecule agonists, qHTS cell viability counter screen (AID 1346977). Further: nearly all actives have a fitted effect of over 50% in size. Further: potency means the concentration at half of the fitted maximal effect. The gist of the method: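 Readout is CellTiter-Fluor fluorescence from PXR-Luc HepG2 cells. Plated cells rested 5hr, then were treated with compounds for 24hr at 37C and 5% CO2, with reagent present during the last hour.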
The target of assay [7] is Cytochrome P450 2C9 (Homo sapiens) (UniProt P11712). In words: Cytochrome P450 Family 2 Subfamily C Member 9 (CYP2C9) small molecule antagonists: luciferase reporter qHTS assay (AID 1671198). Further: series mostly up to about 120 µM; nearly all actives have a fitted effect of over 50% in size. The gist of the method:
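Enzyme-substrate mix preincubated with compound 10 min at room temperature; reaction started with NADPH regeneration solution, 1 h 37C. Luminescent luciferin product read after 20 min detection reagent.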
On the technique in general: A reporter such as luciferase makes a cellular process visible.

Assay [8] has as its target Cytochrome P450 1A2 (Homo sapiens) (UniProt P05177). As to the kind of experiment: Cytochrome P450 Family 1 Subfamily A Member 2 (CYP1A2) small molecule antagonists: luciferase reporter qHTS assay (AID 1671199). Further: nearly all actives have a fitted effect of over 50% in size. Further: potency means the concentration at half of the fitted maximal effect. The method in brief:
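Luminescence readout (relative luminescence units) after luciferin detection reagent, 20 min RT. Preceded by 1 h room-temperature CYP1A2 reaction with NADPH regeneration solution following 10 min compound preincubation with enzyme and proluciferin substrate. Furafylline positive control.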

In assay [9] the target is Voltage-gated inwardly rectifying potassium channel KCNH2 (Homo sapiens) (UniProt Q12809). In words: Human Ether-a-go-go-Related Gene (hERG) channel small molecule antagonists: fluorescence cell-based qHTS assay (AID 1671200).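 Further: hERG-expressing U2OS cells given a thallium stimulus after FluxOR II dye loading; series mostly up to about 77 µM; nearly all actives have a fitted effect of over 50% in size.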 The method in brief:
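Measured: Tl+ flux via fluorescence (480/540 nm) in hERG-expressing U2OS cells after 1 h dye loading at room temperature.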

Assay [10] addresses Cytochrome P450 3A4 (Homo sapiens) (UniProt P08684). In words: Cytochrome P450 Family 3 Subfamily A Member 4 (CYP3A4) small molecule antagonists: luciferase reporter qHTS assay (AID 1671201). The method in brief: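 Setup: enzyme-substrate mix, compound pin transfer, 10 min RT. Reaction: NADPH regeneration solution, 1 h RT. Readout: detection reagent stops turnover, luminescence measured after 20 min, expressed in relative luminescence units.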

Assay [11] has as its target Nuclear receptor subfamily 1 group I member 2 (Homo sapiens) (UniProt O75469). In words: Human pregnane X receptor (PXR) small molecule agonists, qHTS assay (AID 1346982). Further: nearly all actives have a fitted effect of over 35% in size. Further: potency means the concentration at half of the fitted maximal effect. The method in brief:
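HepG2 PXR-Luc reporter line, 5% charcoal-stripped FBS; 5 hr pre-incubation, compound (DMSO) 24 hr at 37 C/5% CO2; ONE-Glo 30 min RT; luminescence read-out.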

The target is the same in assay [12]. In words: CYP3A4 induction through human pregnane X receptor (PXR) by small molecules, qHTS assay (AID 1346984). Further: nearly all actives have a fitted effect of over 40% in size. Further: potency means the concentration at half of the fitted maximal effect. The gist of the method:
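HepG2-derived DPX-2 line carrying PXR plus a CYP3A4-promoter luciferase reporter; cells plated 5 hr, compound-exposed 24 hr at 37C. CYP3A4 activity probed with 3uM (final) Luciferin-IPA for 3hr, then luciferase read after One-Glo.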

Assay [13] shares this target. In words: Human pregnane X receptor (PXR) activation by small molecules, qHTS assay (AID 1346985). Further: nearly all actives have a fitted effect of over 40% in size. Further: potency means the concentration at half of the fitted maximal effect. The method in brief: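 DPX-2 cells (HepG2 co-transfected with a PXR response element and a CYP3A4-promoter luciferase construct) were seeded at 2,000 per well, rested 5 hr at 37C, then exposed to DMSO-dissolved compounds for 24 hr. Activation was read as luciferase luminescence.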

Assay [14] addresses Cytochrome P450 2D6 (Homo sapiens) (UniProt P10635). As to the kind of experiment: Cytochrome P450 Family 2 Subfamily D Member 6 (CYP2D6) small molecule antagonists: luciferase reporter qHTS assay (AID 1671196). Further: nearly all actives have a fitted effect of over 50% in size. Further: potency means the concentration at half of the fitted maximal effect. The method in brief: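 Luminogenic proluciferin substrate, CYP2D6 enzyme; 10 min RT preincubation with compound, NADPH regeneration system added, 1 h RT. Stop/detection reagent, 20 min RT, luminescence read (RLU). Signal proportional to CYP activity.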

In assay [15] the target is Cytochrome P450 2C19 (Homo sapiens) (UniProt P33261). In words: Cytochrome P450 Family 2 Subfamily C Member 19 (CYP2C19) small molecule antagonists: luciferase reporter qHTS assay (AID 1671197). Further: nearly all actives have a fitted effect of over 65% in size. Further: potency means the concentration at half of the fitted maximal effect. The method in brief: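 First, compounds are pinned into enzyme-substrate mix and held 10 min at room temperature. Second, NADPH regeneration solution is added and plates incubate 1 h at 37C. Third, detection reagent is added and luminescence read after 20 min.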

A number with no mark means an inactive call. Results filed as inconclusive are left out. The source made the active and inactive calls. The call rests on the fitted dose curve; in most records, active means well fitted curve in the direction sought with a large enough effect in the repeat runs; inconclusive means weak or mixed curves; inactive means no such curve, though single readings can be large; an effect the other way counts as inactive or inconclusive.
On the % scale 0 is the no-effect control and ±100 the full control effect.

Sequence of Cytochrome P450 1A2 (Homo sapiens) (P05177 whole entry, looked up): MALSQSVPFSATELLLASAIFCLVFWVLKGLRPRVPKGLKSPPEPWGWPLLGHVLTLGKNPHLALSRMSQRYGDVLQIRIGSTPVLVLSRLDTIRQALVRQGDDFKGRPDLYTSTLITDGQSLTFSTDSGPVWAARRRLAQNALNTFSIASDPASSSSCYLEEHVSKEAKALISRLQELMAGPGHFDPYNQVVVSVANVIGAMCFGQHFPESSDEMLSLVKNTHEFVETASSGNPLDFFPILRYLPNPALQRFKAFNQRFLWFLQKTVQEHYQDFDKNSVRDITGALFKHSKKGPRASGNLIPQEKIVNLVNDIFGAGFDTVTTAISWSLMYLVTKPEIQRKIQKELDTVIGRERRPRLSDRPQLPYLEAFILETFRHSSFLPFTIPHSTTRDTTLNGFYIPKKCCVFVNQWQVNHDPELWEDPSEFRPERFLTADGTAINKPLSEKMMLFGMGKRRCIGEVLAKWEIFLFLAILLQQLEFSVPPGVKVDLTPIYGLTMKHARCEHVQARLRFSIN
Sequence of Cytochrome P450 2D6 (Homo sapiens) (P10635 whole entry, looked up): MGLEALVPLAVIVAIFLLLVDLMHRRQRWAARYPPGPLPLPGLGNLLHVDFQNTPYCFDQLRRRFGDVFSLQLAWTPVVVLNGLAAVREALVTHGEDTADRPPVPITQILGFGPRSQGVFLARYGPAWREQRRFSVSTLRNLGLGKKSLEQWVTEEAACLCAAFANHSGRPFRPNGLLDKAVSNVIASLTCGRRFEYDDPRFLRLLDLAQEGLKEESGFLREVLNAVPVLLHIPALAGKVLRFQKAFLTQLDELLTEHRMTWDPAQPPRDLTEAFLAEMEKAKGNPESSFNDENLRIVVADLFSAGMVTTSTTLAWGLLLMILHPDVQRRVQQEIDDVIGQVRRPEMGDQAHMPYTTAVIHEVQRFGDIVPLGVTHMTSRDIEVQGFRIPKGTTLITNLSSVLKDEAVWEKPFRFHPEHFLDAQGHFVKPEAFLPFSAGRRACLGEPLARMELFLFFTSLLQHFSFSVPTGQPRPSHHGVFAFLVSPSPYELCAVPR
Sequence of Cytochrome P450 2C9 (Homo sapiens) (P11712 whole entry, looked up): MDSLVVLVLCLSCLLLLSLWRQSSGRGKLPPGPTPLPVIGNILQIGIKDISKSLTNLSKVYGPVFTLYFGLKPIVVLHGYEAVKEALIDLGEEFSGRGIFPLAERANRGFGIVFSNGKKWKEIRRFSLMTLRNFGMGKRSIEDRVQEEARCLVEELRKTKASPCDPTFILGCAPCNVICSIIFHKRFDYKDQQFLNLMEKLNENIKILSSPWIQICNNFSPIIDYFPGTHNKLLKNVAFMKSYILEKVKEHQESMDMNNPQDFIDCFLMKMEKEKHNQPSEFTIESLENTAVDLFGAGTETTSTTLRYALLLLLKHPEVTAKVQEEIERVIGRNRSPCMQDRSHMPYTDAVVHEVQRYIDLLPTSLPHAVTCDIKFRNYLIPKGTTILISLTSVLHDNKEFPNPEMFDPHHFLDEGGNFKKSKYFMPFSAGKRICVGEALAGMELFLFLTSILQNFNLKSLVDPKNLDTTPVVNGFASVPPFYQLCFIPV
Sequence of Nuclear receptor subfamily 1 group I member 2 (Rattus norvegicus) (Q9R1A7 whole entry, looked up): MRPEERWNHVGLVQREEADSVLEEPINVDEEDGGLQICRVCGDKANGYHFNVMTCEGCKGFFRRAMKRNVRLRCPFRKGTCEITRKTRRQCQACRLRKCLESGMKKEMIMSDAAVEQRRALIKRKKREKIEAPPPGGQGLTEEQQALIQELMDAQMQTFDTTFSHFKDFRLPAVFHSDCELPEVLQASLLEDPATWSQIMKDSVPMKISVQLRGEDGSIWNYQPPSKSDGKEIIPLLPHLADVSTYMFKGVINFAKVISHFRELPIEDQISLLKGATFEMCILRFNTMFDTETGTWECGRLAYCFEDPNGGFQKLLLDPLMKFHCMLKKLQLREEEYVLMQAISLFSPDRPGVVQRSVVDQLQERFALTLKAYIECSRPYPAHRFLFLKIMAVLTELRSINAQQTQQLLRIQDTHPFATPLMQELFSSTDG
Sequence of Cytochrome P450 2C19 (Homo sapiens) (P33261 whole entry, looked up): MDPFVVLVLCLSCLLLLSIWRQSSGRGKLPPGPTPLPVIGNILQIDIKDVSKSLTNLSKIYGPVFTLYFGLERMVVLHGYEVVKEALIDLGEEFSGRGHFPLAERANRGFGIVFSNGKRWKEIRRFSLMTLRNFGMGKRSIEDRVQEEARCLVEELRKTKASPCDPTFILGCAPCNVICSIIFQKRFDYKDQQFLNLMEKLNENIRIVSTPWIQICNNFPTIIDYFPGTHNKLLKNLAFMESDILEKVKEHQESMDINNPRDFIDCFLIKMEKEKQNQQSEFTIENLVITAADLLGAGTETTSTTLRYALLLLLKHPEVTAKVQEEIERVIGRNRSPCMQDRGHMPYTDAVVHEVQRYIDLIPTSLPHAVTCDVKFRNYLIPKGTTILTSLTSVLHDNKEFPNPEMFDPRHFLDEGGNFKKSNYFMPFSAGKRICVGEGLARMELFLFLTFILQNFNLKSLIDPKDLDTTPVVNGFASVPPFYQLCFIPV
Sequence of Cytochrome P450 3A4 (Homo sapiens) (P08684 whole entry, looked up): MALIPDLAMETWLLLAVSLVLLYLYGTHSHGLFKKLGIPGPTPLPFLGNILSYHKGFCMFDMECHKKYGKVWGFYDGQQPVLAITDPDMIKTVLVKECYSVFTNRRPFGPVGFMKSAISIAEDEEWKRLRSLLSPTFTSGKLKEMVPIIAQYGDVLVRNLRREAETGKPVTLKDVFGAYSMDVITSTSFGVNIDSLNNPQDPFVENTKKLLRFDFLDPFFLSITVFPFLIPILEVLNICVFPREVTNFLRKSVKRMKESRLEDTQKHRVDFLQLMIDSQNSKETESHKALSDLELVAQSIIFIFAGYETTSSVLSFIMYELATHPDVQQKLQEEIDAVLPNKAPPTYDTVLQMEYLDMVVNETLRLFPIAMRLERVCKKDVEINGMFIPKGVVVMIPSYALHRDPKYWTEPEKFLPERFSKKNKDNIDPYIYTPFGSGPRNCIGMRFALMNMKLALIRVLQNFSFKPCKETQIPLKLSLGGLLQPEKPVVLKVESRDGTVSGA
Sequence of Voltage-gated inwardly rectifying potassium channel KCNH2 (Homo sapiens) (Q12809 whole entry, looked up): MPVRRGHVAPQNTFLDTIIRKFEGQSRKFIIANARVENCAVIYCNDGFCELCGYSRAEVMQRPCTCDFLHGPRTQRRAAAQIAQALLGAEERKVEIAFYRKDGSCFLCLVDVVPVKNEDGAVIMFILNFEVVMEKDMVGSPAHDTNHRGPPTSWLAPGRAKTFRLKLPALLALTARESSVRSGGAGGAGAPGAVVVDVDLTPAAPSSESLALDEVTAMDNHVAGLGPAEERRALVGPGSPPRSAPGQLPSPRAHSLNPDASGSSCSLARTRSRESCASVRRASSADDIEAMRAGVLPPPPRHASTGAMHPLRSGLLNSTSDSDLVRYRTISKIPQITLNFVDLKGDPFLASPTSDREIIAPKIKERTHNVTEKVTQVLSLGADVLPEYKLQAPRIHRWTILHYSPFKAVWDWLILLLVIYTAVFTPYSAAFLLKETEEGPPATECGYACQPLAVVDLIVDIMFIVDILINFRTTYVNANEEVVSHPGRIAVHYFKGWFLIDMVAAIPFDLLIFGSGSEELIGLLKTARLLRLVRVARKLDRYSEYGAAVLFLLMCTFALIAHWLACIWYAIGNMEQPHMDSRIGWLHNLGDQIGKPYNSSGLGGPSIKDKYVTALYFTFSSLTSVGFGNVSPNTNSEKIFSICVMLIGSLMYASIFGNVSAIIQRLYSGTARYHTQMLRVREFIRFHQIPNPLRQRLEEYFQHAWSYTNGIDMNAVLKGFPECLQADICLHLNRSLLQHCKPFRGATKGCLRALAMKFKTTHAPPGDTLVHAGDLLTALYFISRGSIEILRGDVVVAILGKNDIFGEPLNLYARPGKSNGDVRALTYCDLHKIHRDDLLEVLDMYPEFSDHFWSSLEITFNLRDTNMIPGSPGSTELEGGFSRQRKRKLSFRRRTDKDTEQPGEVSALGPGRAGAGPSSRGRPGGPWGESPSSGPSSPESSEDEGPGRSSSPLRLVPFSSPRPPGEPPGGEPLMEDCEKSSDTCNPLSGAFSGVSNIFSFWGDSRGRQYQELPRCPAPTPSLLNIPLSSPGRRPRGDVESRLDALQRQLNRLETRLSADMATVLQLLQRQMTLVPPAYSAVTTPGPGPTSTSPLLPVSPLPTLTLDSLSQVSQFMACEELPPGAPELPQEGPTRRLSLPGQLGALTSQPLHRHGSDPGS
Sequence of Nuclear receptor subfamily 1 group I member 2 (Homo sapiens) (O75469 whole entry, looked up): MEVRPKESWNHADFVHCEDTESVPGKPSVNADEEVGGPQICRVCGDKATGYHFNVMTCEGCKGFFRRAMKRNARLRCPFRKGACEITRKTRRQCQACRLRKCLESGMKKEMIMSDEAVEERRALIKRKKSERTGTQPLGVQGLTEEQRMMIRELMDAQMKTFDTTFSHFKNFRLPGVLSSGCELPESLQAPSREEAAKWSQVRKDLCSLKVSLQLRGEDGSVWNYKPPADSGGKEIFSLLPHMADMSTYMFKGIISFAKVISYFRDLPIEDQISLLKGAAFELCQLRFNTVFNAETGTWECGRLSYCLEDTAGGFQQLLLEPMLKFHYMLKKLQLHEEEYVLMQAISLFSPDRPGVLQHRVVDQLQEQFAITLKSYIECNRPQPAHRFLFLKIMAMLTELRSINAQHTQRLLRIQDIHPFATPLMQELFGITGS

Turning to `CCc1cccc(N(C)C(N)=Nc2cccc3ccccc23)c1`, the Potency result in assay [1], in assay [2] and in assay [4] was “inactive” throughout. For the same compound, the compound was classed as inactive in assay [3]. In addition, the max activation in assay [5] is -1.24%.
On to `Nc1ccc(S(=O)(=O)O)c(N)c1`, for which the Potency entry in assay [6], in [1], in [2], in assay [4], in [7] and in assay [9] was “inactive” throughout. Besides, the Potency entry in [10] was “inactive”. In assay [8], the Potency was 22.4 µM (active).
On to `CCOc1cc(N)c(Cl)cc1C(=O)NCC1CN(Cc2ccc(F)cc2)CCO1` (centres undefined), for which the Potency result in assay [1], in [2], in assay [12] and in assay [14] was “inactive” throughout. Moreover, the result in assay [3] was inactive. In addition, the Potency in assay [11] is 5.31 µM (active); in [13] it was 12.6 µM (active); in assay [15], 3.47 µM (active); in [8], 1.55 µM (active). For the same compound, in assay [5], the max activation was 0.0903%.
Turning to `COC(=O)Nc1nc2ccc(C(=O)c3cccs3)cc2[nH]1`, the Potency in assay [1] was 0.266 µM (active); in assay [11], 26.6 µM (active); in assay [14], 38.9 µM (active); in assay [8], 12.9 µM (active). For the same compound, the compound was classed as inactive in assay [3]. The Potency entry in assay [9] and in [10] was “inactive” in each case.
`OC(CCCN1CCCCC1)(c1ccccc1)c1ccccc1`: the Potency result in assay [1], in assay [2], in [4], in assay [11], in assay [8] and in assay [9] was “inactive” in each case. Also, the compound was classed as inactive in assay [3]. In assay [14], the Potency was 0.11 µM (active).
In the case of `CNCCCC1c2ccccc2C=Cc2ccccc21`, the Potency in assay [6] was 29.8 µM (active); in assay [2], 26.6 µM (active); in assay [12], 3.55 µM (active); in assay [14], 4.9 µM (active). In addition, the max activation in [5] is -3.85%.
Regarding `CC(C)C(=O)O`, the Potency result in [1], in [2], in assay [15], in [7], in [8] and in assay [9] was “inactive” each time. In addition, the Potency entry in assay [10] is “inactive”.
For `O=C(NCCCN1CCOCC1)c1ccc(Cl)cc1`, the Potency entry in [6], in [1], in [4], in assay [11], in assay [12] and in assay [13] was “inactive” in each case. For the same compound, the Potency entry in assay [15], in assay [7], in assay [9] and in assay [10] was “inactive” throughout. Moreover, the max activation in assay [5] was 4.03%. For the same compound, in assay [14], the Potency is 2.45 µM (active).
On to `CCC(=O)Oc1ccc(/C(CC)=C(\CC)c2ccc(OC(=O)CC)cc2)cc1`, for which the Potency result in assay [1], in assay [14], in assay [15], in assay [7], in assay [9] and in assay [10] was “inactive” in each case. Besides, the Potency in assay [2] is 61.1 µM (active). In [3], the call was inactive.
Regarding `Cc1nc2ccccc2s1`, the Potency result in [6], in [1], in assay [2], in [11], in [14] and in assay [7] was “inactive” throughout. For the same compound, the Potency result in assay [9] and in [10] was “inactive” in each case. Moreover, the Potency in [15] is 80.2 µM (active).
